Results from PubChem BioAssay AID1159580 (chemical genetic matrix, 2015).
“And” between values parts separate entries of the source, which are not always exact repeats. Equal values may be shown once. Among all 5,500 compounds or so, about 2,000 (36%) were called active. About 18% were inconclusive and are not listed. Rule as the data show it: active = normalized growth mostly below about 0.91 (no sharp cut-off); inconclusive = no clear call, values can overlap the other calls; inactive = mostly above about 0.92. This is one part of the list.

Assay: chemical genetic growth profiling, strain panel (AID 1159580);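 also: tested at 20 µM; growth read once vehicle control cultures reached saturation at 30 °C; 1 = growth at the plate median or of vehicle wells; lower values mean less growth of the strain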
Details: S. cerevisiae deletion strains, growth OD

Measured: normalized growth

CC1(C)CC2C1CC[C@]1(CBr)CCC3C(CC(=O)O)C(=O)O[C@@]32C1 (stereo partly specified)
inactive: locus YAL021C, strain ccr4, stronger effect = lower value 0.992 | locus YAL026C, strain drs2, stronger effect = lower value 1.02 | locus YAL030W, strain snc1, stronger effect = lower value 1.01 | locus YBL061C, strain skt5, stronger effect = lower value 1.01 | locus YBR009C, strain hhf1, stronger effect = lower value 1.03 | locus YBR021W, strain FUR4, stronger effect = lower value 1.01 | locus YBR023C, strain chs3, stronger effect = lower value 1.01 | locus YBR171W, strain sec66, stronger effect = lower value 1.01 | locus YBR229C, strain ROT2, stronger effect = lower value 0.958 | locus YBR231C, strain swc5, stronger effect = lower value 1.01 | locus YBR279W, strain paf1, stronger effect = lower value 1.01 | locus YCL011C, strain gbp2, stronger effect = lower value 1.01 | locus YCL016C, strain dcc1, stronger effect = lower value 1.01 | locus YCL029C, strain bik1, stronger effect = lower value 0.985 | locus YCL061C, strain MRC1, stronger effect = lower value 1.01 | locus YCL069W, strain vba3, stronger effect = lower value 1.01 | locus YCR088W, strain abp1, stronger effect = lower value 1.01 | locus YDL005C, strain med2, stronger effect = lower value 1 | locus YDL035C, strain GPR1, stronger effect = lower value 0.984 | locus YDL040C, strain nat1, stronger effect = lower value 1.01 | locus YDL074C, strain BRE1, stronger effect = lower value 1 | locus YDL101C, strain DUN1, stronger effect = lower value 1 | locus YDL134C, strain PPH21, stronger effect = lower value 1.05 | locus YDL185W, strain tfp1, stronger effect = lower value 0.971 | locus YDL192W, strain arf1, stronger effect = lower value 0.976 | locus YDR001C, strain nth1, stronger effect = lower value 1.01 | locus YDR069C, strain doa4, stronger effect = lower value 1.02 | locus YDR101C, strain arx1, stronger effect = lower value 0.98 | locus YDR137W, strain rgp1, stronger effect = lower value 0.997 | locus YDR150W, strain NUM1, stronger effect = lower value 1 | locus YDR159W, strain sac3, stronger effect = lower value 1.03 | locus YDR162C, strain NBP2, stronger effect = lower value 0.976 | locus YDR195W, strain ref2 1 | locus YDR297W, strain sur2, stronger effect = lower value 1.01 | locus YDR318W, strain mcm21, stronger effect = lower value 0.989 | locus YDR334W, strain swr1, stronger effect = lower value 1.01 | locus YDR335W, strain msn5, stronger effect = lower value 1.02 | locus YDR388W, stronger effect = lower value 1 | locus YDR392W, strain spt3, stronger effect = lower value 0.968 | locus YDR502C, strain sam2, stronger effect = lower value 1.03 | locus YEL003W, strain gim4, stronger effect = lower value 1.02 | locus YEL037C, strain rad23, stronger effect = lower value 1.01 | locus YEL061C, strain CIN8 (second series), stronger effect = lower value 1.01 | locus YEL061C, strain CIN8, stronger effect = lower value 0.978 | locus YER015W, strain faa2, stronger effect = lower value 1 | locus YER016W, strain bim1, stronger effect = lower value 1.02 | locus YER110C, stronger effect = lower value 0.984 | locus YER111C, strain swi4, stronger effect = lower value 1.01 | locus YER155C, strain BEM2 (second series), stronger effect = lower value 1.04 | locus YER155C, strain BEM2, stronger effect = lower value 0.986 | locus YER167W, strain BCK2, stronger effect = lower value 0.993 | locus YFR010W, strain ubp6, stronger effect = lower value 1.01 | locus YGL078C, strain dbp3, stronger effect = lower value 1.04 | locus YGL086W, strain mad1, stronger effect = lower value 1 | locus YGL167C, strain pmr1, stronger effect = lower value 1.01 | locus YGL173C, strain kem1, stronger effect = lower value 1.01 | locus YGL227W, strain vid30, stronger effect = lower value 1.02 | locus YGL240W, strain doc1, stronger effect = lower value 1.03 | locus YGL248W, strain PDE1, stronger effect = lower value 1.03 | locus YGL253W, strain hxk2, stronger effect = lower value 1.01 | locus YGR135W, strain pre9, stronger effect = lower value 1.09 | locus YGR229C, strain SMI1, stronger effect = lower value 0.965 | locus YGR252W, strain gcn5, stronger effect = lower value 1.08 | locus YHR013C, strain ard1, stronger effect = lower value 1.01 | locus YHR027C, strain rpn1, stronger effect = lower value 1.01 | locus YHR030C, strain SLT2, stronger effect = lower value 0.983 | locus YHR079C, strain IRE1 (second series), stronger effect = lower value 0.994 | locus YHR079C, strain IRE1, stronger effect = lower value 1.02 | locus YHR094C, strain hxt1, stronger effect = lower value 0.979 | locus YHR129C, strain ARP1, stronger effect = lower value 0.995 | locus YHR142W, strain chs7, stronger effect = lower value 0.998 | locus YHR200W, strain rpn10, stronger effect = lower value 1 | locus YIL066C, strain RNR3, stronger effect = lower value 0.98 | locus YIL073C, strain SPO22, stronger effect = lower value 1.07 | locus YIL125W, strain kgd1, stronger effect = lower value 0.984 | locus YIR030C, strain dcg1, stronger effect = lower value 0.992 | locus YJL092W, strain hpr5, stronger effect = lower value 1.01 | locus YJL095W, strain BCK1 (second series), stronger effect = lower value 1.02 | locus YJL095W, strain BCK1, stronger effect = lower value 1.07 and 0.997 | locus YJL115W, strain asf1, stronger effect = lower value 1.02 | locus YJL129C, strain trk1, stronger effect = lower value 0.997 | locus YJL134W, strain LCB3, stronger effect = lower value 0.993 | locus YJL154C, strain vps35, stronger effect = lower value 1 | locus YJL164C, strain tpk1, stronger effect = lower value 1.03 | locus YJL166W, strain qcr8, stronger effect = lower value 1 | locus YJL168C, strain set2, stronger effect = lower value 1 | locus YJL187C, strain SWE1 (second series), stronger effect = lower value 1.02 | locus YJL187C, strain SWE1, stronger effect = lower value 1.02 | locus YJR066W, strain TOR1, stronger effect = lower value 0.922 | locus YJR075W, strain HOC1, stronger effect = lower value 1.02 | locus YKL009W, strain mrt4, stronger effect = lower value 0.976 | locus YKL068W, stronger effect = lower value 0.989 | locus YKL085W, strain MDH1 (second series), stronger effect = lower value 0.995 | locus YKL085W, strain MDH1, stronger effect = lower value 0.995 | locus YKL160W, strain elf1, stronger effect = lower value 0.99 | locus YKL190W, strain CNB1, stronger effect = lower value 0.994 | locus YKR001C, strain vps1, stronger effect = lower value 0.993 | locus YKR026C, strain gcn3, stronger effect = lower value 0.996 | locus YKR091W, strain srl3, stronger effect = lower value 1.01 | locus YLL001W, strain dnm1, stronger effect = lower value 1.03 | locus YLL026W, stronger effect = lower value 1.02 | locus YLL041C, strain sdh2, stronger effect = lower value 1.01 | locus YLR027C, strain aat2, stronger effect = lower value 1.01 | locus YLR039C, strain RIC1, stronger effect = lower value 1.07 | locus YLR058C, strain SHM2, stronger effect = lower value 0.996 | locus YLR102C, strain apc9, stronger effect = lower value 0.995 | locus YLR113W, strain HOG1, stronger effect = lower value 1.03 | locus YLR221C, strain rsa3, stronger effect = lower value 1.01 | locus YLR258W, strain gsy2, stronger effect = lower value 1.03 | locus YLR262C, strain YPT6 (second series), stronger effect = lower value 0.976 | locus YLR268W, strain sec22, stronger effect = lower value 0.96 | locus YLR320W, strain mms22, stronger effect = lower value 1.02 | locus YLR330W, strain CHS5, stronger effect = lower value 0.992 | locus YLR342W, strain FKS1, stronger effect = lower value 1.01 | locus YLR357W, strain rsc2, stronger effect = lower value 1.04 | locus YLR370C, strain arc18, stronger effect = lower value 1.01 | locus YLR371W, strain rom2, stronger effect = lower value 1.01 | locus YLR384C, strain iki3, stronger effect = lower value 1.01 | locus YLR418C, strain cdc73, stronger effect = lower value 1.04 | locus YML016C, strain PPZ1, stronger effect = lower value 0.997 | locus YML032C, strain rad52, stronger effect = lower value 0.992 | locus YML120C, strain ndi1, stronger effect = lower value 1.02 | locus YML124C, strain tub3, stronger effect = lower value 0.992 | locus YMR058W, strain fet3, stronger effect = lower value 1.02 | locus YMR078C, strain ctf18, stronger effect = lower value 0.998 | locus YMR125W, strain sto1, stronger effect = lower value 1 | locus YMR129W, stronger effect = lower value 1.01 | locus YMR205C, strain PFK2, stronger effect = lower value 1.02 | locus YMR223W, strain ubp8, stronger effect = lower value 1.02 | locus YMR231W, strain pep5, stronger effect = lower value 1 | locus YMR307W, strain GAS1, stronger effect = lower value 1.06 | locus YNL067W, strain RPL9B, stronger effect = lower value 1.03 | locus YNL071W, strain lat1, stronger effect = lower value 1.01 | locus YNL128W, strain TEP1, stronger effect = lower value 0.984 | locus YNL153C, strain GIM3, stronger effect = lower value 1.03 | locus YNL183C, strain NPR1, stronger effect = lower value 0.924 | locus YNL209W, strain ssb2, stronger effect = lower value 1.01 | locus YNL233W, strain BNI4, stronger effect = lower value 1.06 | locus YNL248C, strain rpa49, stronger effect = lower value 1.01 | locus YNL250W, strain rad50, stronger effect = lower value 0.973 | locus YNL271C, strain bni1, stronger effect = lower value 0.987 | locus YNL298W, strain CLA4, stronger effect = lower value 1 | locus YNL307C, strain MCK1, stronger effect = lower value 1.04 | locus YNL322C, strain KRE1 (second series), stronger effect = lower value 1.01 | locus YNL322C, strain KRE1, stronger effect = lower value 0.988 | locus YNR049C, strain mso1, stronger effect = lower value 1.02 | locus YNR052C, strain pop2, stronger effect = lower value 1.04 | locus YOL006C, strain TOP1, stronger effect = lower value 1.06 | locus YOL012C, strain htz1 1 | locus YOL147C, strain pex11, stronger effect = lower value 0.99 | locus YOR001W, strain rrp6, stronger effect = lower value 1.01 | locus YOR061W, strain CKA2, stronger effect = lower value 0.972 | locus YOR069W, strain VPS5, stronger effect = lower value 1.01 | locus YOR070C, strain gyp1, stronger effect = lower value 1.03 | locus YOR080W, strain dia2, stronger effect = lower value 1 | locus YOR083W, strain WHI5, stronger effect = lower value 0.986 | locus YOR106W, strain vam3, stronger effect = lower value 1.01 | locus YOR136W, strain idh2, stronger effect = lower value 0.994 | locus YOR144C, strain elg1, stronger effect = lower value 0.988 | locus YOR184W, strain ser1, stronger effect = lower value 0.957 | locus YOR231W, strain MKK1, stronger effect = lower value 1.01 | locus YOR265W, strain rbl2, stronger effect = lower value 1.01 | locus YOR270C, strain vph1, stronger effect = lower value 0.999 | locus YOR290C, strain snf2, stronger effect = lower value 0.99 | locus YOR316C, strain cot1, stronger effect = lower value 1 | locus YPL051W, strain arl3, stronger effect = lower value 1 | locus YPL078C, strain atp4, stronger effect = lower value 1.01 | locus YPL106C, strain sse1, stronger effect = lower value 1.02 | locus YPL240C, strain hsp82, stronger effect = lower value 1.01 | locus YPL241C, strain CIN2, stronger effect = lower value 0.999 | locus YPL256C, strain CLN2, stronger effect = lower value 0.972 | locus YPR119W, strain clb2, stronger effect = lower value 0.993 | locus YPR141C, strain kar3, stronger effect = lower value 0.991 | locus YPR163C, strain tif3, stronger effect = lower value 0.994 | locus YPR167C, strain met16, stronger effect = lower value 0.999 | strain wtn01, stronger effect = lower value 0.984
